The nature of test [1]: Cell Viability - BJ (AID 421; calls by dose curve;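 also: potency is read from the fitted curve at half-maximal effect; cells exposed to compound for 40 hours at 37 °C before readout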). The conditions noted are these: BJ fibroblast viability, qHTS. In a few lines: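 Quantitative HTS: ATP depletion in BJ cells after 40 hr compound exposure in complete culture medium, detected with CellTiter-Glo; AC50 from standard Hill fits.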
The target of test [2] is Mitogen-activated protein kinase 10 (Mus musculus) (UniProt Q61831). In words: JNK3 AlphaScreen Assay (AID 530; active = well fitted curve in either direction with a large enough effect, not every such curve was filed as active;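 also: kinase came from lysate of stimulated human HepG2 cells; signal reports phosphorylation of biotinylated GST-cJun 1-79 at Ser73 with 10 µM ATP; % is scaled to controls: 0 for no effect and ±100 for the full control effect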). As to conditions: JNK3 lysate, c-Jun phosphorylation; series mostly up to 11.4 µM. In a few lines:
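Phosphorylation of biotinylated GST-cJun(1-79) at Ser73 is measured by AlphaScreen proximity luminescence. Enzyme is JNK3 in HepG2 lysates activated with interleukin-1beta and tumor necrosis factor alpha; ATP is 10 uM final.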
In general terms: In Alpha technology, singlet oxygen from a donor bead excites a nearby acceptor bead.

Test [3] in a line: MultiTox-Fluor Cytotoxicity Assay - LYMP1-002 - Live Cells (AID 955).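 Also: cells exposed to compound for 16 hours; % is scaled to controls: 0 for no effect and ±100 for the full control effect.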 The conditions noted are these: LYMP1-002 lymphoblastoid live-cell protease fluorescence viability; series mostly up to 46.1 µM. Put shortly:
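Cells were seeded at 2500 per well and incubated 5 hr. Compounds were then added for 16 hr at 37 C, followed by MultiTox-Fluor reagent for 60 min at room temperature and fluorescence reading of viable-cell protease signal.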

Test [4] in a line: Cell Viability - LYMP2-007 (AID 979).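 Also: cells exposed to compound for 24 h before reading; nearly all actives have a fitted effect of over 60% in size.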 Also: potency is read from the fitted curve at half-maximal effect. The conditions noted are these: LYMP2-007 lymphoblastoid cell viability; series mostly up to 92.2 µM. Put shortly: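 Cells are seeded at 2500 per well and rested 5 hr. Compounds are then added over a concentration series for 24 hr at 37 C. CellTiter-Glo is added for 30 min at room temperature before luminescence reading.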
Test [5] can be described thus: Cell Viability - LYMP2-018 (AID 985).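 Also: compound exposure lasted 24 hr at 37 °C; nearly all actives have a fitted effect of over 50% in size.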 Also: potency is read from the fitted curve at half-maximal effect. As to conditions: LYMP2-018 lymphoblastoid cells, viability (qHTS); series mostly up to 92.2 µM. Put shortly: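 Seed 2500 lymphoblastoid cells per well, incubate 5 hr at 37 C, add compound and incubate 24 hr at 37 C, add CellTiter-Glo, wait 30 min at room temperature, then read luminescence.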
Background: Quantitative high-throughput screening tests each substance at several concentrations.

Test [6] in a line: Cell Viability - LYMP2-022 (AID 987). Also: nearly all actives have a fitted effect of over 55% in size. Also: potency is read from the fitted curve at half-maximal effect. The conditions noted are these: LYMP2-022 lymphoblastoid cell viability; series mostly up to 92.2 µM. In a few lines:
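Cells were seeded at 2500 per well, rested 5 hr at 37 C, and treated with titrated compounds for 24 hr at 37 C. Cellular ATP was then quantified by luciferase luminescence, and AC50 values were derived from Hill-modelled concentration-response curves.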

Test [7] concerns the target Glucocorticoid receptor (Homo sapiens) (UniProt P04150). In words: qHTS assay for small molecule agonists of glucocorticoid receptor signaling (AID 588532; active = well fitted curve in the direction sought with a large enough effect in the signal ratio, with a control signal flat; the % refers to the signal ratio;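 also: 100% = dexamethasone at 0.1 µM and 0% = DMSO only wells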). As to conditions: HeLa MMTV-bla, beta-lactamase ratio, agonist, 18 h; stronger effect = higher value; percent of dexamethasone control, DMSO zero. Put shortly:
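Stimulation of a glucocorticoid response element-driven beta-lactamase gene was measured in HeLa cells. Responses were scaled between DMSO basal and 0.1 uM dexamethasone, then fitted for half-maximal stimulation.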

For test [8] the target is unchanged. In words: qHTS assay for small molecule antagonists of glucocorticoid receptor signaling (AID 588533; active = well fitted inhibition curve with a large enough effect in the signal ratio, with a control signal flat, not every such curve was filed as active; the % refers to the signal ratio;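 also: cells stimulated with 2 nM dexamethasone as agonist; % is scaled to controls: 0 for no effect and ±100 for the full control effect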). As to conditions: HeLa MMTV-bla, GRE beta-lactamase ratio, antagonist mode, 18 h; series mostly up to 76.8 µM. Put shortly:
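Antagonist-mode qHTS: compound titrations added to GRE-bla HeLa cells, then dexamethasone 2 nM final; 18 h, 37 C. CCF4 FRET fluorescence normalized to dexamethasone and DMSO; IC50 from Hill fit.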

For test [9], the target named is Voltage-gated inwardly rectifying potassium channel KCNH2 (Homo sapiens) (UniProt Q12809). In words: qHTS Assay for Small Molecule Inhibitors of the Human hERG Channel Activity (AID 588834).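 Also: top concentration of the series differs between compounds; % is scaled to controls: 0 for no effect and ±100 for the full control effect; lower thallium flux fluorescence means stronger hERG block; nearly all actives have a fitted effect of over 50% in size.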 As to conditions: U2OS BacMam hERG, FluxOR thallium flux fluorescence; series mostly up to 92.2 µM. Put shortly: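 In hERG-transduced U2OS cells, dye-loaded for 1 hr at room temperature in dark, test compounds incubated 10 min at 37 °C before thallium stimulation. AC50 values derived by Hill modelling of concentration-response.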

A short description of test [10]: Cell Viability - SK-N-SH (AID 435; calls by dose curve;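 also: potency is read from the fitted curve at half-maximal effect; compound exposure lasted 40 h at 37 °C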). As to conditions: SK-N-SH neuroblastoma cell viability qHTS. Put shortly:
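SK-N-SH human neuroblastoma cells (1500/well) were exposed to compounds in complete medium for 40 h at 37 °C, and intracellular ATP was then measured by CellTiter-Glo luminescence. AC50 was taken from Hill fits, normalized to DMSO and 100 uM tamoxifen.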

Test [11] in a line: MultiTox-Fluor Cytotoxicity Assay - LYMP1-001 - Live Cells (AID 947).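 Also: 0% = DMSO only and full inhibition = tetraoctylammonium bromide control.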 As to conditions: LYMP1-001 lymphoblastoid cells, live-cell protease fluorescence viability; series mostly up to 92.2 µM.
Test [12] can be described thus: Cell Viability - LYMP1-003 - Assay at 40 hr (AID 964). Also: nearly all actives have a fitted effect of over 60% in size. Also: potency is read from the fitted curve at half-maximal effect. The conditions noted are these: LYMP1-003 lymphoblastoid viability; series mostly up to 92.2 µM. Put shortly: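 Luminescent ATP signal (CellTiter-Glo) served as the viability read-out after 40 hr compound treatment of human lymphoblastoid LYMP1-003 cells at 37 C. Decreases in ATP were fitted with the Hill equation to give AC50.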

A short description of test [13]: Cell Viability - LYMP2-019 (AID 973).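 Also: 0% = DMSO alone and full effect = 92 µM tetraoctylammonium bromide; nearly all actives have a fitted effect of over 55% in size.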 The conditions noted are these: LYMP2-019 lymphoblastoid cell line viability; series mostly up to 92.2 µM. In a few lines:
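Cytotoxicity is scored as a concentration-dependent drop in cellular ATP after cells (2500/well) receive compound for 24 hr at 37 C. Tetraoctylammonium bromide serves as positive control.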

Test [14] can be described thus: Cell Viability - LYMP2-023 (AID 975).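 Also: cellular ATP measured by luciferase luminescence as viability proxy; plate controls were DMSO only for no effect and 92 µM tetraoctylammonium bromide control for full effect; nearly all actives have a fitted effect of over 55% in size.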 As to conditions: LYMP2-023 lymphoblastoid cell viability; series mostly up to 92.2 µM. Put shortly: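 Steps: seed 2500 human lymphoblastoid cells per well, incubate 5 hr at 37 C, add compound for 24 hr at 37 C, add CellTiter-Glo, hold 30 min at room temperature, read luminescence. AC50 derived by Hill modelling.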
A short description of test [15]: Cell Viability - LYMP2-025 (AID 976).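 Also: plate controls were DMSO only for no effect and tetraoctylammonium bromide control for full effect.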 As to conditions: LYMP2-025 lymphoblastoid cell viability; series mostly up to 92.2 µM. Put shortly: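 Acute cytotoxicity is scored as a concentration-dependent fall in intracellular ATP, measured by luciferase luminescence, in human lymphoblastoid LYMP2-025 cells exposed to compound for 24 hours at 37 C. AC50 values come from standard Hill fits.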

Test [16] addresses Thyroid hormone receptor beta (Homo sapiens) (UniProt P10828). Description: qHTS assay for small molecule antagonists of thyroid hormone receptor beta signaling (AID 588547; active = well fitted inhibition curve with a large enough effect in the signal ratio, with a control signal flat, not every such curve was filed as active; the % refers to the signal ratio;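 also: cells stimulated with 0.4 nM T3 agonist during compound exposure; % is scaled to controls: 0 for no effect and ±100 for the full control effect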). As to conditions: TR-UAS-bla HEK293, beta-lactamase ratio, antagonist mode, 18 h. Put shortly:
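TR-UAS-bla GripTite HEK293 cells in 2% charcoal/dextran FBS medium were preincubated 4 h at 37 C, given compound (0.59 nM to 92 uM) plus 0.4 nM T3 (final) for 18 h, then CCF4 for 2 h at RT; Hill fit gave IC50.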

Test [17] is described as follows: Cell Viability - LYMP2-001 (AID 921). Also: nearly all actives have a fitted effect of over 70% in size. Also: potency is read from the fitted curve at half-maximal effect. The conditions noted are these: LYMP2-001 lymphoblastoid cell viability; series mostly up to 92.2 µM. In a few lines: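 Human lymphoblastoid cells (Coriell), 2500 per well, were preincubated 5 hr at 37 C, then exposed to compounds in complete medium for 24 hr at 37 C. Cellular ATP was read by CellTiter-Glo luminescence; AC50 from Hill fits of concentration-response data.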

Test [18] is described as follows: qHTS assay for small molecule antagonists of peroxisome proliferator-activated receptor delta signaling (AID 588535).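 Also: cells co-treated with a PPAR-delta agonist as stimulator during compound exposure.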 As to conditions: HEK293T PPARd-UAS-bla, beta-lactamase FRET ratio, 18 h; 460 nm channel. In a few lines:
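Inhibition of PPAR-delta response element-driven beta-lactamase expression is measured in HEK293T cells exposed to a compound titration series for 18 hrs at 37 C. Half-maximal inhibition comes from Hill equation fitting.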

In test [19] the target is Bile acid receptor (Homo sapiens) (UniProt Q96RI1). Description: qHTS assay for small molecule antagonists of farnesoid X receptor signaling (AID 588526; calls by dose curve; also: % is scaled to controls: 0 for no effect and ±100 for the full control effect). The conditions noted are these: HEK293T FXR-UAS-bla, beta-lactamase ratio, antagonist mode; series mostly up to 76.7 µM. Put shortly:
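Concentration-response titrations were fitted to the Hill equation for half-maximal inhibition and maximal response, with data normalised to 50 uM chenodeoxycholic acid and DMSO control wells. Cells: FXR-UAS-bla HEK293T, dialyzed FBS.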

In test [20] the target is Peroxisome proliferator-activated receptor gamma (Homo sapiens) (UniProt P37231). In words: qHTS assay for small molecule antagonists of peroxisome proliferator-activated receptor gamma signaling (AID 588537; active = well fitted inhibition curve with a large enough effect in the signal ratio, with a control signal flat, not every such curve was filed as active; the % refers to the signal ratio;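 also: reporter cells co-stimulated with 50 nM rosiglitazone agonist during compound treatment; % of control where 0% means no effect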). The conditions noted are these: HEK293 PPARg-UAS-bla, beta-lactamase ratio, antagonist mode; series mostly up to 76.8 µM. Put shortly: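 Compounds are tested as concentration series for inhibition of rosiglitazone-driven (50 nM) reporter expression in GeneBLAzer PPAR-gamma-UAS-bla HEK293 cells. After 16 h at 37 C, CCF4 substrate is added for 2 h at room temperature and blue/green fluorescence is measured.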

SMILES strings stand for the structures. Where “and” joins values, the source holds several entries; their conditions need not be identical. Equal values may be shown once. Records with an inconclusive call do not appear. Calls of active or inactive are those of the source. Unless noted, calls follow the shape of the dose curve; as a rule, active = well fitted curve in the direction sought with a large enough effect; inconclusive = small, poorly fitted or top-dose-only effect, or another doubt; inactive = no such curve, though single readings can be large; an effect the other way counts as inactive or inconclusive.

Chain of Voltage-gated inwardly rectifying potassium channel KCNH2 (Homo sapiens) (Q12809 whole entry, looked up): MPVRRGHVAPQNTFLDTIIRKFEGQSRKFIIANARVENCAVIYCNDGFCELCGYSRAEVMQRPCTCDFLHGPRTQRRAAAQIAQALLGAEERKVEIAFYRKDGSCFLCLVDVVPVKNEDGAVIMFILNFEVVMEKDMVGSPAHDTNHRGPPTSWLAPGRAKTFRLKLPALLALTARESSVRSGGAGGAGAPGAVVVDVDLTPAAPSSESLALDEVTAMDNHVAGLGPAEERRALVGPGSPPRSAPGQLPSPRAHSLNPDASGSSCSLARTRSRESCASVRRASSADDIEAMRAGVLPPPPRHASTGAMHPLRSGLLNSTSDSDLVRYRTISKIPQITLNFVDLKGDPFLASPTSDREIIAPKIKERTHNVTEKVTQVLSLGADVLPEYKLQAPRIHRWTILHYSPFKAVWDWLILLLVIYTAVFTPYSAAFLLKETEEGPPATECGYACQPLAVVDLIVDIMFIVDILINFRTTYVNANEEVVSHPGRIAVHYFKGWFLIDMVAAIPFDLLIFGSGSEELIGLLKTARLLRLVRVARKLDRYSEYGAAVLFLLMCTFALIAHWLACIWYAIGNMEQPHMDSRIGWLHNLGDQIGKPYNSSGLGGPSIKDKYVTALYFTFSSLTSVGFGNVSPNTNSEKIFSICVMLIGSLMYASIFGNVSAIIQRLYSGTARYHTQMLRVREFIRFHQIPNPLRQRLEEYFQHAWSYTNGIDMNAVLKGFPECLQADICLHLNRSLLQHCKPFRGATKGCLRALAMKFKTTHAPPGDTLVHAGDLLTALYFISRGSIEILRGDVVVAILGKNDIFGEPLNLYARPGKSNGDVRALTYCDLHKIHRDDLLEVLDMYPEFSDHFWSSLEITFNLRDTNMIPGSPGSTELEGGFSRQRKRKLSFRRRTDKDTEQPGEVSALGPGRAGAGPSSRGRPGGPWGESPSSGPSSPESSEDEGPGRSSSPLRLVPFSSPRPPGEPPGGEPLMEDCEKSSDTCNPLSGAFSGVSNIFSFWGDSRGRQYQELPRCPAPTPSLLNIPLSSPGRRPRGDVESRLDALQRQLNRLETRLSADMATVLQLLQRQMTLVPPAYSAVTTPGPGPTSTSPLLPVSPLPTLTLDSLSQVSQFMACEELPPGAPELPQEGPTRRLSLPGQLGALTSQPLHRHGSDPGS
Chain of Thyroid hormone receptor beta (Homo sapiens) (P10828 whole entry, looked up): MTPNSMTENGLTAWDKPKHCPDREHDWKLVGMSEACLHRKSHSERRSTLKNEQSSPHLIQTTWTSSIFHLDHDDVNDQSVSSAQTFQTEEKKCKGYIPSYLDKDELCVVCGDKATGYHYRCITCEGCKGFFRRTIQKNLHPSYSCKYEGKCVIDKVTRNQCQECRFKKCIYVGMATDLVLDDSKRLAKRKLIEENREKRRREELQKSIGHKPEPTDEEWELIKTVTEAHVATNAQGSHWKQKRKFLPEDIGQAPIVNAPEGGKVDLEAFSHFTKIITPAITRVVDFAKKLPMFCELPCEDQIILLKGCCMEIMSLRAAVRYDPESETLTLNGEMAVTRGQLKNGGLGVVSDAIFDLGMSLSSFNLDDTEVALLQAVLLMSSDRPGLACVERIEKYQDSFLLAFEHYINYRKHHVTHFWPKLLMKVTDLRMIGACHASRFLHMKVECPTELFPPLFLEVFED
Chain of Glucocorticoid receptor (Homo sapiens) (P04150 whole entry, looked up): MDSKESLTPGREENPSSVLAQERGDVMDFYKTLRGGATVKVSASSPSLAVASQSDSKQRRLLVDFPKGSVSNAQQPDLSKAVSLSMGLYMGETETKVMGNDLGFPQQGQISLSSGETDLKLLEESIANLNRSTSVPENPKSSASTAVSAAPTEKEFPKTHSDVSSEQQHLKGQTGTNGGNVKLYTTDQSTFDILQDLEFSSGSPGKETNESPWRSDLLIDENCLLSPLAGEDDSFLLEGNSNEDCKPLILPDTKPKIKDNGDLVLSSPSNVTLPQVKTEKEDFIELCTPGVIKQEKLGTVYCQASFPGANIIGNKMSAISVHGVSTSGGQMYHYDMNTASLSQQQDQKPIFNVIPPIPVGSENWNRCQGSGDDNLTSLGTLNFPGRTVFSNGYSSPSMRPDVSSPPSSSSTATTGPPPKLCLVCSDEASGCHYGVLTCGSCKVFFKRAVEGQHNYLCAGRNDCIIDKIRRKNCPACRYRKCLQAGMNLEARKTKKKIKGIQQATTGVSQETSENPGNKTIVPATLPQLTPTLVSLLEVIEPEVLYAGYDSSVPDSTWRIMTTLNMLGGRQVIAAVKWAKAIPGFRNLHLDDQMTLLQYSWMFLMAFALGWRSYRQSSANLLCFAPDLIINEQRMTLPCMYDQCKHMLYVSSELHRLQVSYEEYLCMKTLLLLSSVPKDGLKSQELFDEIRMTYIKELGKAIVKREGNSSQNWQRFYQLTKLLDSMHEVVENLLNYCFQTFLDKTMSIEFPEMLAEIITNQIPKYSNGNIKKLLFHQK
Chain of Peroxisome proliferator-activated receptor gamma (Homo sapiens) (P37231 whole entry, looked up): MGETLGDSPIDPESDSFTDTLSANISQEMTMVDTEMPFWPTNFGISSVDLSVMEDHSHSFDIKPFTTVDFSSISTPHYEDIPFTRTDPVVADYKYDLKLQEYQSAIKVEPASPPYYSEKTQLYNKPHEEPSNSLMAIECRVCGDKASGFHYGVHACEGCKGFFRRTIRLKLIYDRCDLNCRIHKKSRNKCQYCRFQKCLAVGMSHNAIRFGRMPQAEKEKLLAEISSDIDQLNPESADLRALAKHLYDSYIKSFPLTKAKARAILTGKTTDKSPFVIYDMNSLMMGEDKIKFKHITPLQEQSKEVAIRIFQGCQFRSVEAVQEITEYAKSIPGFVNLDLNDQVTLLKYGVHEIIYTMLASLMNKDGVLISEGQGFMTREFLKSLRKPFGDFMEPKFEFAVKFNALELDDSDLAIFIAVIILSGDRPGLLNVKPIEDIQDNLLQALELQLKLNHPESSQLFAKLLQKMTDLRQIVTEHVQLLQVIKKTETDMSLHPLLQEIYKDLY
Chain of Bile acid receptor (Homo sapiens) (Q96RI1 whole entry, looked up): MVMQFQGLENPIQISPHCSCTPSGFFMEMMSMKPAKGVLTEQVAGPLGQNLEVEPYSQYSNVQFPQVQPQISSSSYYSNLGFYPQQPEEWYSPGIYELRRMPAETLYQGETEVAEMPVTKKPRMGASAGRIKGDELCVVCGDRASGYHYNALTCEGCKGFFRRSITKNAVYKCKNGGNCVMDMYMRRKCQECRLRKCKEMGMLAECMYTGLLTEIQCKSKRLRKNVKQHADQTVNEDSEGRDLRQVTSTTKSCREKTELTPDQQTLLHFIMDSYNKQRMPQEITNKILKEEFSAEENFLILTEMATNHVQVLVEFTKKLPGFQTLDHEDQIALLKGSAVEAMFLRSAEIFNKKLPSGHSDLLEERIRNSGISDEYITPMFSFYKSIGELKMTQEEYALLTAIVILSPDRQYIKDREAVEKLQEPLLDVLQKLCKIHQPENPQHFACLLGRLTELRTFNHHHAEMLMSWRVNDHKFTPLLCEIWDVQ

For `O=C(OCC1CO1)C1CCCCC1C(=O)OCC1CO1` (configuration not stated), the Potency in test [1] was > 92 µM (inactive); in [4], 50.1 µM (active); in test [5], 39.8 µM (active); in test [6] it was 39.8 µM (active). For the same compound, the Potency result in test [2], in [8] and in [9] was “inactive” throughout. In addition, in test [3], the result was inactive. Further, in [7], the activation is 2.8% (inactive).
With `O=[N+]([O-])c1ccccc1Nc1ccccc1`, the Potency in test [10] is > 92 µM (inactive). The Potency entry in test [11], in test [12], in [13], in test [14], in test [15] and in [5] was “inactive” each time. Further, the Potency result in test [8] is “inactive”. The compound was classed as inactive in test [3]. Also, in [16], the activity change % (negative = inhibition) was 8.34% (inactive).
In the case of `c1ccc(Nc2cccc3ccccc23)cc1`, the Potency in test [1] and in [10] was > 92 µM (inactive) throughout. Also, the Potency entry in test [17], in test [11], in test [14], in test [4] and in test [6] was “inactive” each time. The outcome in test [3] was inactive. In addition, the max response in test [18] is 27.2% and -10.4%. For the same compound, the activity change % (negative = inhibition) in test [16] was -18.5% (inactive) and -42% (inactive).
Turning to `O=C(Cl)c1ccc([N+](=O)[O-])cc1`, the Potency result in [2], in test [11], in test [12], in [14], in test [15] and in test [4] was “inactive” each time. The Potency result in [5] and in [8] was “inactive” in each case. For the same compound, the max response in test [18] stood at 8.99%.
For the compound `Clc1nc2ccccc2nc1Cl`, the Potency in test [1] and in [10] was > 92 µM (inactive) each time. The Potency entry in test [2], in test [14], in test [15], in test [5] and in [8] was “inactive” each time. For the same compound, the result in test [3] was inactive. Besides, the activity change % (negative = inhibition) in test [16] is -2.15% (inactive).
Regarding `Nc1ccccc1O`, in [1], the Potency was > 92 µM (inactive). Besides, the Potency result in [2], in test [11], in test [13], in test [4] and in test [9] was “inactive” throughout. The compound was called inactive in [3]. Moreover, in [7], the activation is 7.62% (inactive). Besides, the max response in test [18] turned out to be 17.2%.
Consider `NC(=O)Nc1nc2ccccc2[nH]1`, for which the Potency in test [1] and in [10] was > 92 µM (inactive) in each case. Moreover, the Potency result in [2], in test [15], in test [4], in test [5], in test [6] and in test [19] was “inactive” each time. The compound was classed as inactive in test [3]. In addition, in [18], the max response was -10.2%. In test [16], the activity change % (negative = inhibition) is -13.1% (inactive).
Consider `C=CC(C)(O)CCCC(C)CCCC(C)CCCC(C)C` (configuration not stated), for which the Potency in test [1] was > 92 µM (inactive). For the same compound, the Potency entry in [2], in test [17], in [4], in test [5], in test [20] and in test [9] was “inactive” each time. For the same compound, the max response in test [18] was 4.15%. The activity change % (negative = inhibition) in test [16] was 8.61% (inactive).
With `C/C=C1/C(=O)C[C@H]2[C@@H]3CCC4=CC(=O)CC[C@]4(C)[C@H]3CC[C@]12C`, the Potency in test [1] was > 92 µM (inactive); in [17] it was 50.1 µM (active); in test [12], 39.8 µM (active); in test [5], 50.1 µM (active); in test [6] it was 39.8 µM (active). Further, the Potency entry in test [2] is “inactive”.

(Values after PubChem BioAssay (NCATS).)
